According to PubChem BioAssay (NCATS):
Records with an inconclusive call do not appear. The source made the active and inactive calls. The call rests on the fitted dose curve; in most records, active means well fitted cell-killing curve with a large enough effect; inconclusive means small, poorly fitted or top-dose-only effect, or effect the other way; inactive means flat fitted curve, though single readings scatter.

Key:
Experiment in all cases: Primary qHTS to identify gynecologic anti-cancer compounds using libraries of approved drugs and bioactive compounds (AID 1345084); further: nearly all actives have a fitted effect of over 55% in size
C33A = conditions: Gynecologic cancer cell panel viability, ATPlite luminescence, 48 h; series mostly up to 57.5 µM
Summary of the method: (§1)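 ATP-based viability (ATPlite), 1,000 cells/well, 16 h pre-incubation, 48 h compound at 37 C, 5% CO2, 15 min RT before read.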

CAOV3 = conditions: Gynecologic cancer cell panel viability, ATPlite luminescence, 48 h; series mostly up to 57.5 µM
Summary of the method: as §1

CASKI = conditions: Gynecologic cancer cell panel viability, ATPlite luminescence, 48 h; series mostly up to 57.5 µM
Summary of the method: as §1

Es-2 = conditions: Gynecologic cancer cell panel viability, ATPlite luminescence, 48 h; series mostly up to 57.5 µM
Summary of the method: as §1

HeLa = conditions: Gynecologic cancer cell panel viability, ATPlite luminescence, 48 h; series mostly up to 57.5 µM
Summary of the method: as §1

Hek293T = conditions: Gynecologic cancer cell panel viability, ATPlite luminescence, 48 h, control line for the selectivity index; series mostly up to 57.5 µM
Summary of the method: as §1

JEG-3 = conditions: Gynecologic cancer cell panel viability, ATPlite luminescence, 48 h; series mostly up to 57.5 µM
Summary of the method: as §1
On the % scale 0 is the no-effect control and ±100 the full control effect.

O=C(NC[C@H](O)CN1CCc2ccccc2C1)c1ccnc(NC2CCC2)c1
inactive: Potency (C33A) | Potency (CAOV3) | Potency (CASKI) | Potency (Es-2) | Potency (HeLa) | Potency (Hek293T) | Potency (JEG-3)

Cc1csc(N(C(=O)CSc2ccc(-c3ccccc3)nn2)C2CC2)n1
inactive: Potency (C33A) | Potency (CAOV3) | Potency (CASKI) | Potency (Es-2) | Potency (HeLa) | Potency (Hek293T) | Potency (JEG-3)

C[C@@H]1O[C@@H](O[C@H]2[C@H](O[C@H]3CC[C@@]4(C)C(CC[C@]5(C)C4C=C[C@]46OC[C@@]7(CCC(C)(C)C[C@H]74)[C@@H](O[C@@H]4O[C@@H](C)[C@H](O)[C@@H](O)[C@H]4O)C[C@]65C)[C@]3(C)CO)O[C@H](CO)[C@@H](O)[C@@H]2O[C@@H]2O[C@H](CO)[C@@H](O)[C@H](O)[C@H]2O)[C@H](O)[C@H](O)[C@H]1O (some centres undefined)
inactive: activity change, negative = cytotoxicity (C33A) -27.7% [at 11.6 µM] | activity change, negative = cytotoxicity (CAOV3) 9.8% [at 11.6 µM] | activity change, negative = cytotoxicity (CASKI) -9.63% [at 11.6 µM] | activity change, negative = cytotoxicity (Es-2) -13.3% [at 11.6 µM] | activity change, negative = cytotoxicity (HeLa) 21.7% [at 11.6 µM] | activity change, negative = cytotoxicity (Hek293T) -8.24% [at 11.6 µM] | activity change, negative = cytotoxicity (JEG-3) -15.7% [at 11.6 µM]

CC(C)c1ccccc1OC(=O)NCCc1ccc2ccccc2c1
inactive: Potency (C33A) | Potency (CAOV3) | Potency (CASKI) | Potency (Es-2) | Potency (HeLa) | Potency (Hek293T) | Potency (JEG-3)

COc1ccc(C#Cc2ccc(C(=O)N3CCC[C@@H](CO)C3)cc2)cc1
inactive: Potency (C33A) | Potency (CAOV3) | Potency (CASKI) | Potency (Es-2) | Potency (HeLa) | Potency (Hek293T) | Potency (JEG-3)

CC1(C)CC[C@]2(C(=O)O[C@@H]3O[C@H](CO)[C@@H](O)[C@H](O)[C@H]3O)CC[C@]3(C)C(=CCC4[C@@]5(C)CC[C@H](O[C@@H]6O[C@H](C(=O)O)[C@H](O)[C@H](O)[C@H]6O)C(C)(C)C5CC[C@]43C)[C@@H]2C1 (some centres undefined)
inactive: Potency (C33A) | Potency (CAOV3) | Potency (CASKI) | Potency (Es-2) | Potency (HeLa) | Potency (Hek293T) | Potency (JEG-3)

Cc1cccc(-c2[nH]ncc2-c2ccnc3ccccc23)n1
inactive: Potency (C33A) | Potency (CAOV3) | Potency (CASKI) | Potency (Es-2) | Potency (HeLa) | Potency (Hek293T) | Potency (JEG-3)

CC(C)c1c(O)ccc2c1CC[C@H]1C(C)(C)CCC[C@]21C
inactive: Potency (C33A) | Potency (CAOV3) | Potency (CASKI) | Potency (Es-2) | Potency (HeLa) | Potency (Hek293T) | Potency (JEG-3)

O=C(c1cc(Cc2n[nH]c(=O)c3ccccc23)ccc1F)N1CCCNCC1
inactive: Potency (C33A) | Potency (CAOV3) | Potency (CASKI) | Potency (Es-2) | Potency (HeLa) | Potency (Hek293T) | Potency (JEG-3)

CCC(C)C(=O)O[C@H]1[C@H](O)[C@@]2(COC(C)=O)C(CC1(C)C)C1=CCC3[C@@]4(C)CC[C@H](O[C@@H]5O[C@H](C(=O)O)[C@@H](O)[C@H](O)[C@H]5O)[C@@](C)(CO)C4CC[C@@]3(C)[C@]1(C)C[C@@H]2O (some centres undefined)
inactive: activity change, negative = cytotoxicity (C33A) -3% [at 11.6 µM] | activity change, negative = cytotoxicity (CAOV3) -4.8% [at 11.6 µM] | activity change, negative = cytotoxicity (CASKI) 10.3% [at 11.6 µM] | activity change, negative = cytotoxicity (Es-2) 5.26% [at 11.6 µM] | activity change, negative = cytotoxicity (HeLa) 8.08% [at 11.6 µM] | activity change, negative = cytotoxicity (Hek293T) 5.16% [at 11.6 µM] | activity change, negative = cytotoxicity (JEG-3) 9.72% [at 11.6 µM]

COc1cc(CN(CCN)C(=O)c2cccs2)ccc1OCc1ccccc1
inactive: Potency (C33A) | Potency (CAOV3) | Potency (CASKI) | Potency (Es-2) | Potency (HeLa) | Potency (Hek293T) | Potency (JEG-3)

CCOc1cn(-c2ccc(F)cc2C)nc1C(=O)Nc1ccc(Oc2ccnc3cc(OC)c(OC)cc23)c(F)c1
inactive: Potency (C33A) | Potency (CAOV3) | Potency (CASKI) | Potency (Es-2) | Potency (HeLa) | Potency (Hek293T) | Potency (JEG-3)

O=C(NCc1cccs1)c1cc2nc(-c3ccco3)cc(C(F)(F)Cl)n2n1
inactive: Potency (C33A) | Potency (CAOV3) | Potency (CASKI) | Potency (Es-2) | Potency (HeLa) | Potency (Hek293T) | Potency (JEG-3)

O=S(=O)(Nc1ccccc1N1CCCCC1)c1ccc(Cl)s1
inactive: Potency (C33A) | Potency (CAOV3) | Potency (CASKI) | Potency (Es-2) | Potency (HeLa) | Potency (Hek293T) | Potency (JEG-3)

COC1CCN(c2cccc(-c3cc(NC(C)=O)nc(-n4nc(C)cc4C)n3)n2)CC1
inactive: Potency (C33A) | Potency (CAOV3) | Potency (CASKI) | Potency (Es-2) | Potency (HeLa) | Potency (Hek293T) | Potency (JEG-3)

O=c1cc(OCc2ccc(F)cc2)ccn1-c1ccc(OCCN2CCCC2)cc1
inactive: Potency (C33A) | Potency (CAOV3) | Potency (CASKI) | Potency (Es-2) | Potency (HeLa) | Potency (Hek293T) | Potency (JEG-3)

Cc1[nH]c2ccccc2c1CCNC(=O)c1cccs1
inactive: Potency (C33A) | Potency (CAOV3) | Potency (CASKI) | Potency (Es-2) | Potency (HeLa) | Potency (Hek293T) | Potency (JEG-3)

Cc1cc(OCCCS(C)(=O)=O)cc(C)c1-c1cccc(COc2ccc3c(c2)OCC3CC(=O)O)c1 (centres undefined)
inactive: Potency (C33A) | Potency (CAOV3) | Potency (CASKI) | Potency (Es-2) | Potency (HeLa) | Potency (Hek293T) | Potency (JEG-3)

O=C(NCCCc1ccccc1)C1CCC(CNS(=O)(=O)c2cccc3nsnc23)CC1 (centres undefined)
inactive: Potency (C33A) | Potency (CAOV3) | Potency (CASKI) | Potency (Es-2) | Potency (HeLa) | Potency (Hek293T) | Potency (JEG-3)

c1cc(-c2cnn3cc(-c4ccc(N5CCNCC5)cc4)cnc23)c2cccnc2c1
inactive: Potency (C33A) | Potency (CAOV3) | Potency (CASKI) | Potency (Es-2) | Potency (HeLa) | Potency (Hek293T) | Potency (JEG-3)

C=C1C(=O)OC2CC(C)C(CCC(C)=O)=CCC12 (centres undefined)
inactive: Potency (C33A) | Potency (CAOV3) | Potency (CASKI) | Potency (Es-2) | Potency (HeLa) | Potency (Hek293T) | Potency (JEG-3)

COc1ccc(CN2CCN(CCCSc3cc(C(C)(C)C)c(O)c(C(C)(C)C)c3)CC2)c(OC)c1OC
inactive: activity change, negative = cytotoxicity (C33A) 1.62% [at 11.6 µM] | activity change, negative = cytotoxicity (CAOV3) 11% [at 11.6 µM] | activity change, negative = cytotoxicity (CASKI) -0.531% [at 11.6 µM] | activity change, negative = cytotoxicity (Es-2) 12.2% [at 11.6 µM] | activity change, negative = cytotoxicity (HeLa) 8.85% [at 11.6 µM] | activity change, negative = cytotoxicity (Hek293T) -2.05% [at 11.6 µM] | activity change, negative = cytotoxicity (JEG-3) 1.83% [at 11.6 µM]
